Laboratory results taken from PubChem BioAssay (NCI).
This is part of a sample that, as a whole, favours compounds with a hit. Of some 83,000 tested, about 20% had one in any assay.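 Cell lines were cultured in 96-well plates, exposed to a single compound concentration, and assessed for percent growth 48 hours later.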 A number with no mark means an inactive call. Activity calls are given as the source filed them. The calls were made as follows: active = growth percent below 10; inactive = the rest.

Tested on: MDA-MB-468 breast
Test: NCI-60 one-dose screen, 48 h (100 = growth as untreated, 0 = no growth, -100 = all killed)
Conditions: 10 µM unless noted

| SMILES | growth |
| --- | --- |
| Cc1ccc(C(=O)C2=Cc3cc4ccccc4n3Cc3cnnn32)cc1 | 100% |
| O=[N+]([O-])c1ccc2[nH]c(=S)n(/C=C(/c3ccc(Cl)cc3Cl)S(=O)(=O)Cc3ccc(Cl)cc3Cl)c2c1 | 111% |
| COC(=O)[C@]12CCC(C)(C)C[C@H]1[C@H]1/C(=N/OCCc3nn[nH]n3)C[C@@H]3[C@@]4(C)CC[C@H](OC(C)=O)C(C)(C)[C@@H]4CC[C@@]3(C)[C@]1(C)CC2 | 17.3% |
| CCOc1ccc(S(=O)(=O)c2ccc(C)cc2)c2c1no[n+]2[O-] | 103% |
| CC(c1ccc(-n2cccn2)cc1)c1cnc(N2CCc3ccc(C(N)=O)cc3C2)s1 (configuration not stated) | 30.1% |
| CN1CCN(c2ccc(NC(=O)c3cncnc3Nc3ccc(OCc4ccccn4)c(Cl)c3)cc2)CC1 | 38.1% |
| CC1(C)OC(=O)C(c2ccsc2)C(=O)O1 | 114% |
| Cc1nc(Nc2ccccn2)sc1C(=O)/C=C/c1ccc(Br)cc1 | 27.3% |
| CCOC(=O)c1c(NCC(=O)Nc2cccc(Cl)c2)sc2c1CCCC2 | 73% |
| CCSC(SCC)c1ccc(Cl)cc1 | 118% |
| COc1cc(C(=O)/C=C/c2cccnc2Nc2ccccc2)cc(OC)c1OC | -93.8% (active) |
| S=c1[nH]nc(-c2cc3ccc2CCc2ccc(cc2)CC3)n1-c1ccccc1 | 109% |
| Cc1sc2nc(NCCc3cccs3)[nH]c(=O)c2c1C | 82.4% |
| O=C(NC(Cc1ccc(O)cc1)C(=O)N=Nc1c(O)[nH]c2ccccc12)c1ccccc1 (configuration not stated) | 109% |
| O=C(NCCc1ccccc1)C1CCC(=O)N1Cc1ccc(Br)cc1 (configuration not stated) | 108% |
| O=C(Nc1cc(Cl)cc(Cl)c1)Nc1nc2ccc([N+](=O)[O-])cc2s1 | -24.1% (active) |
| Cc1ccc2c(n1)C(=O)C(Cl)=C(Nc1ccccc1C(=O)OC(C)(C)C)C2=O | -76.5% (active) |
| O=C(Nc1nn2c(-c3cc(C(F)(F)F)cc(C(F)(F)F)c3)nnc2s1)C1CCCC1 | -17.2% (active) |
| COc1ccc(Cn2cc(C(=O)N=Nc3c(O)[nH]c4ccc(Br)cc34)nn2)cc1 | 96.8% |
| COC1=CC(c2ccc[nH]2)=N/C1=C\c1[nH]c(C)c(CCCn2cc(CCCCCCCCC[C@@H]3Cc4cc(O)ccc4C4CC[C@]5(C)[C@@H](O)CC[C@H]5C43)nn2)c1C (some centres not stated) | 30.1% |
| O=[N+]([O-])c1cccc(N=Cc2ccccc2)c1 | 106% |
| Clc1ccc2c(NCCCCNc3nc(N4CCOCC4)nc4ccccc34)ccnc2c1 | 24.9% |
| C[C@@H]1C[C@H]2C(=O)O[C@@H](C)C(NC(=O)[C@H](Cc3cc(F)cc(F)c3)NC(=O)Nc3ccc(C4CC4)cc3F)C(=O)N3CCC[C@H]3C(=O)N3CCCC[C@H]3C(=O)N[C@@H](CO)C(=O)N2C1 (some centres not stated) | -18.1% (active) |
| COc1ccc(/C=N/NC(=O)Cn2c(Cc3cccc4ccccc34)nc3ccccc32)cc1 | 92.4% |
| CC(C)=CCc1cc(O)c(O)c2oc3cc(O)cc(O)c3c(=O)c12 | 123% |
| Cc1ccsc1[C@H]1c2[nH]c3ccccc3c2C[C@H]2C(=O)N(CCCCCCC(=O)NO)CC(=O)N12 | 46.6% |
| O=C1C(Cl)=C(NCCCN2CCOCC2)C(=O)c2ccccc21 | 64.7% |
